Measurements as given in PubChem BioAssay (Tox21).
A structure can be active in one record and inactive in another. Activity calls are given as the source filed them. Entries that show only a call come without a potency. Calls come from the whole dose curve.

Each molecule was assayed against Muscarinic acetylcholine receptor M1 (Homo sapiens) (UniProt P11229) (assay: Cholinergic receptor muscarinic 1 (CHRM1) small molecule agonists, cell-based qHTS assay (AID 1963589; note: nearly all actives have a fitted effect of over 35% in size)). Details: CHRM1-CHO cells, agonist mode, calcium flux fluorescence; series mostly up to 76.8 µM; activation: at the top concentration.
Sequence of Muscarinic acetylcholine receptor M1 (Homo sapiens) (P11229 whole entry, looked up): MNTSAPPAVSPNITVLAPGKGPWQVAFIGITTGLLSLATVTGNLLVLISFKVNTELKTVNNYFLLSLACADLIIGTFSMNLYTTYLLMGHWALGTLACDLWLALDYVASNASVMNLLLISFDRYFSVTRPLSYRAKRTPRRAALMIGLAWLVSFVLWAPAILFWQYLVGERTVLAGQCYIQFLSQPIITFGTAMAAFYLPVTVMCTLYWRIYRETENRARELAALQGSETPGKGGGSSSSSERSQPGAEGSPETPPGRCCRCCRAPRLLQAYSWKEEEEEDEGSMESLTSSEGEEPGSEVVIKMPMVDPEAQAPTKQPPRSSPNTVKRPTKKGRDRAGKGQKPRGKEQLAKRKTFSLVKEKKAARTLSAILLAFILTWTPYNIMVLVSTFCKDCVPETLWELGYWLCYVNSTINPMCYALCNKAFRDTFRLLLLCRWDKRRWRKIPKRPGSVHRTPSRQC
Description: National Center for Advancing Translational Sciences [NCATS]
Division of Preclinical Innovation [DPI]
U.S. Environmental Protection Agency [EPA]
National Institutes of Environmental Health Sciences [NIEHS]
National Toxicology Program [NTP]
U.S. Food and Drug Administration [FDA]
The CHRM1 is a muscarinic receptor. This receptor plays a crucial role in learning and memory processes and has long been identified as a promising therapeutic target for the improvement of cognitive decline in Alzheimer's disease (AD). The CHRM1-CHO cell line stably expressing human muscarinic acetylcholine receptor M1 (CHRM1) can be used for screening agonists and antagonists of interactions between CHRM1 and its ligands. The CHRM1-CHO Calcium Flux Assay is a homogeneous fluorescence-based assay for detecting the intracellular calcium level using FDSS kinetic plate reader system.
CHRM1-CHO cells were dispensed at 1000 cells/3uL/well in 1536-well black-clear bottom plates using a Multidrop Dispenser. After the assay plates were incubated at a 37 C/5% CO2 incubator for 18 h, 3 uL of Dye Loading Buffer was transferred to the assay plate by a Flying Reagent Dispenser. The assay plates were incubated at 37 C for 1h. For agonist mode, 23 nL of compounds dissolved in DMSO, positive controls or DMSO only was transferred to the assay plate by a pin tool. […] Each test compound was measured at 15 concentrations in three independent runs.
Potency is the fitted concentration of half-maximal effect.

| SMILES | Potency | activation |
| --- | --- | --- |
| O=C1CCCN1 | 49.5 µM (active) and inactive | – |
| CC1C=[C-]C=C1.[C-]#[O+].[C-]#[O+].[C-]#[O+].[Mn] | inactive | – |
| Cn1c(N)nc2c3cccnc3ccc21 | – | -0.575% (inactive) |
| O=NN1CCCCCCC1 | inactive | – |
| Nc1ccc(Cl)cc1 | inactive | – |
| COP(=S)(OC)Oc1ccc([N+](=O)[O-])cc1 | inactive | – |
| CN(C)CCO | inactive | – |
| CCCCCCCCC(=O)NCc1ccc(O)c(OC)c1 | inactive | – |
| CCC(=O)O[C@H]1CC[C@H]2[C@@H]3CCC4=CC(=O)CC[C@]4(C)[C@H]3CC[C@]12C | inactive | – |
| c1ccc(N2CCNCC2)cc1 | – | 14.2% [at 35.3 µM] (inactive) |
| O=C(O)CCCOc1ccc(Cl)cc1Cl | inactive | – |
| OCCSCSCCO | – | 0.198% (inactive) |
| Fc1cc(Br)ccc1CBr | – | -0.169% [at 35.3 µM] (inactive) |
| C=CC(=O)OCCCCCC(C)C | inactive | – |
| CCCCCCCCCCCCCC[P+](CCCCCC)(CCCCCC)CCCCCC | inactive | – |
| O=c1ccc(=O)[nH][nH]1 | inactive | – |
| N#Cc1cccc(C#N)c1 | inactive | – |
| ClCCN1CCCC1 | – | 1.64% [at 35.3 µM] (inactive) |
| CCCCCCCCCCCCBr | – | 0.23% (inactive) |
| COC(=O)NS(=O)(=O)c1ccc(N)cc1 | inactive | – |

| SMILES | Potency | activation |
| --- | --- | --- |
| c1ccc(N=NNc2ccccc2)cc1 | inactive | – |
| CN(C)C(=O)Nc1cccc(C(F)(F)F)c1 | inactive | – |
| CN(C)C(=O)C(c1ccccc1)c1ccccc1 | inactive | – |
| NCCOS(=O)(=O)O | – | 18.5% (inactive) |
| CCCCC1C(=O)NC(=O)N(C2CCCCC2)C1=O (stereo not given) | – | 0.537% [at 35.3 µM] (inactive) |
| Oc1cc(Cl)ccc1Cl | inactive | – |
| CNC(=O)Oc1c(C(C)(C)C)cc(C)cc1C(C)(C)C | – | -0.909% (inactive) |
| CCCC1CCCCN1 (stereo not given) | – | 3.77% [at 35.3 µM] (inactive) |
| O=C(NC(=O)c1ccccc1Cl)Nc1ccc(OC(F)(F)F)cc1 | – | -0.0206% (inactive) |
| CCN(N=O)C(N)=O | inactive | – |
| CN(CCO)CCO | – | 5.61% (inactive) |
| CN(C)C(=S)S | inactive | – |
| CCOP(OCC)OCC | inactive | – |
| CCOC(=O)c1ccccc1N | inactive | – |
| C[C@]12CC[C@H]3[C@@H](CC[C@@]45O[C@@H]4C(O)=C(C#N)C[C@]35C)[C@@H]1CC[C@@H]2O | inactive | – |
| CCN(CC)C1CCCCC1 | – | 0.085% (inactive) |
| CNC(=S)S | inactive | – |
| O=Cc1cccc(Oc2ccccc2)c1 | – | 1.6% (inactive) |
| CC12CC1(C)C(=O)N(c1cc(Cl)cc(Cl)c1)C2=O (stereo not given) | inactive | – |
| Nc1ncc([N+](=O)[O-])s1 | inactive | – |
